JMJD2A Tudor inh – blocks the human JMJD2A Tudor domain. hit rate 4.4% among 390,000. O75164. Potency, µM (top dose mostly 114 µM), without a hit: at the top dose activity change, negative = inhibition, hits mostly inhibitors. AlphaScreen JMJD2A-Tudor / H3K4me3 peptide binding; note: % is set by controls: 0 for no effect and ±100 for the full control effect; nearly all actives have a fitted effect of over 50% in size
HP1b binding inh – blocks HP1-beta chromodomain binding to methylated histone tails | AlphaScreen HP1-beta / biotin-H3K9me3 peptide binding | hit rate 0.56% among 390,000 | Potency, µM (top dose mostly 114 µM), for inactives: top-dose activity change, negative = inhibition, most hits filed as inhibitors | P83916; note: nearly all actives have a fitted effect of over 70% in size
Target sequence (P83916 whole entry, looked up): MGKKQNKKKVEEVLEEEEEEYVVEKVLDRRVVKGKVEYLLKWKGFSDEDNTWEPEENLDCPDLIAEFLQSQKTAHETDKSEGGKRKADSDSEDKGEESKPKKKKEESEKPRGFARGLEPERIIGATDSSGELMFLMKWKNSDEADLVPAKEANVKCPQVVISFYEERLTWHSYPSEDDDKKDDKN
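Compound inhibition of the preformed complex between 50 nM HP1-beta and 50 nM biotinylated H3K9me3 peptide was read by AlphaScreen. Buffer was PBS pH 7.4 with 0.01% Tween-20. Incubations ran 30 min at room temperature, with 10 ug/mL donor/acceptor beads.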
G9a inh-1 – blocks human histone lysine methyltransferase G9a. Q96KQ7. G9a H3K9 monomethylation, AlphaScreen, 2 h. Potency, µM (titrated, usually from 102 µM), for inactives: at the highest dose activity, negative = inhibition, usual class: inhibitors. hit rate 8.8% among 350,000; note: % is set by controls: 0 for no effect and ±100 for the full control effect; nearly all actives have a fitted effect of over 75% in size
Target sequence (Q96KQ7 913-1193 limits assumed): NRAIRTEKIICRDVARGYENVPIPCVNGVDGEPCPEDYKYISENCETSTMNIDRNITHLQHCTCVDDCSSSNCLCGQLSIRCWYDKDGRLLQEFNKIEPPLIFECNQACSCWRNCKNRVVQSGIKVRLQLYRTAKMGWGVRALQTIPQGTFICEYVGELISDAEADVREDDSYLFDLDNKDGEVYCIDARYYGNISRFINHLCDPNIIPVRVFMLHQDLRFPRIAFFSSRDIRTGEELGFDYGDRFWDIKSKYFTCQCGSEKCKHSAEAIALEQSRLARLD
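Signal arises when biotinylated H3K9 peptide, once monomethylated, bridges streptavidin donor and antibody-captured acceptor beads. Enzyme at 20 nM was preincubated 15 min with test compounds; peptide 500 nM and SAM 20 uM then reacted for 2 h.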
GLS inhibitor – inhibitors of human glutaminase (GLS); O94925; GLS enzymatic activity, qHTS titration; Potency, µM (top dose mostly 45.5 µM), for the others: at the highest dose activity change, negative = inhibition, usual class: inhibitors; hit rate 0.21% among 410,000; note: % is set by controls: 0 for no effect and ±100 for the full control effect
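Two-point fluorescence kinetic (t0, 30 min RT) for hKGA; glutamate detected via glutamate oxidase–HRP–Amplex Red. Substrate: 1 mM L-glutamine solution; buffer 45 mM KH2PO4, pH 8.2.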
BAZ2B inh – inhibitors of human BAZ2B bromodomain | Q9UIF8 | AlphaScreen BAZ2B-H3K14Ac peptide displacement | Potency, µM (doses to about 114 µM), without a hit: top-dose activity change, negative = inhibition, most hits filed as inhibitors | hit rate 4.4% among 360,000; note: % is set by controls: 0 for no effect and ±100 for the full control effect; nearly all actives have a fitted effect of over 60% in size
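BAZ2B (50 nM) with biotin-H3(5-23)K14Ac peptide (50 nM) in PBS pH 7.4, 0.01% Tween-20, preformed 30 min, then compound 30 min at room temperature; top concentration 110uM. AlphaScreen streptavidin donor/nickel chelate acceptor beads (10 ug/mL final), 20 min dark, signal read.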
G9a inh-2 – inhibits human G9a histone lysine methyltransferase, hit confirmation; shares compounds with JMJD2A Tudor inh; G9a H3K9 monomethylation, AlphaScreen, 2 h; Potency, µM, most hits filed as inhibitors; hit rate 89% among 370; note: nearly all actives have a fitted effect of over 65% in size
An asterisk follows results filed as active; ? = inconclusive; . = no result shown; [ ] = remark or other dose. A selection: hits, their analogues and other compounds. The true share with any hit is near 10%. Calls come from the whole dose curve; as a rule, active = well fitted curve in the direction sought with a large enough effect; inconclusive = small, poorly fitted or top-dose-only effect, or another doubt; inactive = no such curve, though single readings can be large; an effect the other way counts as inactive or inconclusive. Potency is the fitted concentration of half-maximal effect.

SMILES	JMJD2A Tudor inh	HP1b binding inh	G9a inh-1	GLS inhibitor	BAZ2B inh	G9a inh-2
Cc1ccc(CNc2ccc(N3CCOCC3)cc2)s1	50.1µM*	?	?	96.8%	44.7µM*	10*
CCOc1cc(CNc2ccccc2SC)ccc1O	.	.	?	.	56.2µM*	7.96*
COc1ccc2cc(/C(C)=N/NC(=S)Nc3cc(S(=O)(=O)N4CCOCC4)ccc3N3CCOCC3)ccc2c1	.	.	-104.0%[59 µM]	.	-5.4%	.
CCOc1ccc(NC(=O)NCC2CCN(c3ccc(OC)cc3)C2)cc1 (stereo not given)	-33.8%	-15.6%	1µM*	15.1%	-6.5%	1.12*
CCOC(=O)c1sc(NNC(=O)c2ccc(F)cc2)nc1C	-6.5%	20.5%	?	?	13.6%	.
COc1cccc(CNC(=O)COC(=O)c2ccc(S(C)(=O)=O)c([N+](=O)[O-])c2)c1	-4.3%	64.4%	.	.	.	.
CCc1ccc2c(c1)CCCN2C(=O)c1ccccc1C(=O)O	?	24.7%	?	-1.7%	56.2µM*	?
COc1ccc(N2CCC(CNS(=O)(=O)c3cccc(C(F)(F)F)c3)C2)cc1 (stereo not given)	39.8µM*	?	?	20.5%	10µM*	0.448*
CCN(CC)c1ccc(NC(=O)COc2ccc(C)cc2)cc1	?	-13.1%	1.41µM*	0.7%	?	2.83*
CCc1ccc(NC(=O)CC2C(=O)N(c3cccc(OC)c3)C(=O)N2Cc2ccc(F)cc2)cc1 (stereo not given)	-3.4%	26.3%	-4.1%[59 µM]	5.4%	-8.4%	.
Nc1cc(N)cc(C(=O)c2ccccc2)c1	.	.	.	53.8%	.	.
CCOC(=O)N1CCc2c(sc(NCc3cccs3)c2C(=O)Nc2cc(OC)ccc2OC)C1	3.16µM*	?	1.58µM*	-2.0%	-38.0%	1.15*
CCOc1ccc(C(=O)c2cnc3ccccc3c2N2CCN(CC)CC2)cc1	-31.7%	38.1%	?	2.6%	-25.7%	?
CC(C)CN(C(=O)C1CCCO1)c1c(N)n(CC(C)C)c(=O)[nH]c1=O (stereo not given)	-5.5%	20.7%	-48.2%	-1.0%	5.2%	.
COc1ccc2nc(SC(C)C(=O)NC3CCCCC3)[nH]c2c1 (stereo not given)	-3.6%	30.5%	-4.2%[0.501 µM]	-14.4%	4.4%	.
COc1ccc(C(=O)Nc2ccc(OCc3cc(=O)n4ccccc4n3)cc2)cc1	-11.7%	-2.3%[57 µM]	-4.6%[59 µM]	1.4%	1.7%	.
CCN(CC)c1ccc(NC(=O)COC(=O)C23CCC(=O)N2c2ccccc2S3)cc1 (stereo not given)	?	?	?	8.9%	?	5.02*
COc1ccc(-n2c(SCC(=O)Nc3nnc(C)s3)nc3c([nH]c4ccccc43)c2=O)cc1	-1.9%	30.7%[57 µM]	-1.5%[59 µM]	8.1%	-1.7%	.
C=CCN1C=C2C(=O)C(C)(OC(=O)CCC(=O)OC)C(=O)C(Br)=C2C=C1c1ccc(OC)cc1 (stereo not given)	?	-11.0%	22.5%[12.7 µM]	-1.0%	?	.
COc1ccc(N2CCC(CNC(=O)Nc3ccc(OC)cc3OC)C2)cc1 (stereo not given)	44.7µM*	-78.0%	?	58.9%	39.8µM*	2.51*
CC(C)CC1CCCC12NC(=O)NC2=O (stereo not given)	-3.4%	23.1%	.	-6.2%	.	.
CCN(CC)c1ccc(NC(=O)COC(=O)Cc2ccsc2)cc1	50.1µM*	?	2.82µM*	13.8%	44.7µM*	6.31*
Cc1ccc(NC(=O)CNc2ccc(OC(C)C)cc2)cc1	?	-13.8%	0.794µM*	-30.7%	50.1µM*	7.94*
CC(C)OC(=O)CN1C(=O)S/C(=C/c2ccc(N3CCCCC3)o2)C1=O	?	-13.8%	?	24.5%	?	.
COc1ccc(N2CCC(CNC(=O)Nc3ccc(C)c(C)c3)C2)cc1 (stereo not given)	25.1µM*	?	2µM*	4.2%	39.8µM*	2.52*
CCOC(=O)C1CCN(c2ncnc3c2nnn3C)CC1	-7.1%	17.6%	8.0%[59 µM]	-9.2%	-5.4%	.
CCOC(=O)N1CCc2c(sc(NCc3cccs3)c2C(=O)Nc2ccc(OC)cc2OC)C1	3.16µM*	-18.6%	2.82µM*	3.9%	?	3.63*
O=c1c(-c2ccccc2)nc2cnc(Oc3ccccc3)nc2n1Cc1cccs1	.	.	1.3%[12.7 µM]	.	.	.

From PubChem
